PubChem BioAssay (Tox21)
Inconclusive results are not listed. Calls of active or inactive are those of the source. Unless noted, calls follow the shape of the full dose curve.

Tests used:
[1] = Nuclear factor erythroid 2-related factor 2/antioxidant responsive element (Nrf2/ARE) small molecule agonists: qHTS cell viability counter screen in human keratinocytes (AID 1919968; active = well fitted curve in the direction sought with a large enough effect in the repeat runs; an effect the other way counts as inactive or inconclusive; also: nearly all actives have a fitted effect of over 55% in size)
Procedure, shortened: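 Seed 1,500 KeratinoSens cells per well, then incubate 5 h at 37 C/5% CO2. Add compounds in DMSO and incubate 23 h. Add CellTiter-Fluor, wait 1 h and read fluorescence.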

[2] = Nuclear factor erythroid 2-related factor 2/antioxidant responsive element (Nrf2/ARE) small molecule agonists: luciferase reporter gene qHTS assay in human keratinocytes (AID 1919969); also: nearly all actives have a fitted effect of over 35% in size
[3] = molecular target: Gonadotropin-releasing hormone receptor (Homo sapiens) (UniProt P30968); assay: Human gonadotropin-releasing hormone receptor (GnRHR) small molecule agonists, calcium flux assay in GnRHR-HEK293 cells (AID 1920063); also: nearly all actives have a fitted effect of over 35% in size
Procedure, shortened: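 Cells: HEK293 stably expressing human GnRHR. Steps: overnight (18 h) culture, 1 h calcium dye loading at 37 C, compound addition, kinetic fluorescence read at 480/540 nm. Each compound tested at 15 concentrations in triplicate.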

[4] = molecular target: KiSS-1 receptor (Homo sapiens) (UniProt Q969F8); assay: Human kisspeptin (KISS1R) small molecule agonists, calcium flux assay in KISS1R-HEK293 cells (AID 1920064; active = well fitted curve in the direction sought with a large enough effect in the repeat runs; an effect the other way counts as inactive or inconclusive)
Procedure, shortened: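 Cells plated and incubated 18 h; dye added, 1 h at 37 C; compounds in DMSO pinned in; signal read at 480/540 nm every second for 3 min. Each compound tested at 15 concentrations in triplicate.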

[5] = G protein-coupled receptor (GPCR) small molecule agonists, calcium flux assay: HEK293 wild type cell line counter screen (AID 1920065)
Procedure, shortened: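 Counter-screen of the Tox21 10K library for non-specific calcium release: dye-loaded cells received compounds in DMSO and were monitored by kinetic fluorescence (480/540 nm, 3 min). Fifteen concentrations, run in triplicate.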

[6] = p53 small molecule agonists, cell-based qHTS assay with human liver microsomes: qHTS cell viability counter screen (AID 1963579); also: nearly all actives have a fitted effect of over 45% in size
Procedure, shortened: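 In this multiplexed counter screen, the reporter plates were subsequently treated with CellTiter-Glo so that cell viability, reflected by luminescence, could be recorded for p53RE-bla cells dosed 16 h with compounds under microsomal activation (HLM and NADPH).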

[7] = p53 small molecule agonists, cell-based qHTS assay with rat liver microsomes: qHTS cell viability counter screen (AID 1963580); also: nearly all actives have a fitted effect of over 45% in size
Procedure, shortened: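 Intracellular ATP, by CellTiter-Glo luminescence, defines viability. HCT-116 p53RE-bla cells, 4,000 per well, were compound-treated in the presence of rat liver microsomes and NADPH for 16 h at 37 C.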

[8] = p53 small molecule agonists, cell-based qHTS assay: qHTS cell viability counter screen (AID 1963581); also: nearly all actives have a fitted effect of over 45% in size
Procedure, shortened: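 Cells: HCT-116 with p53 response element-driven beta-lactamase. Treatment: 16 h, 37 C, compounds in DMSO. Read: CellTiter-Glo luminescence after 30 min RT.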

[9] = molecular target: 5-hydroxytryptamine receptor 2A (Homo sapiens) (UniProt P28223); assay: 5-hydroxytryptamine receptor 2A (HTR2A) small molecule antagonists, cell-based qHTS assay (AID 1963586); also: nearly all actives have a fitted effect of over 45% in size
Procedure, shortened: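 Antagonist-mode intracellular calcium assay: DOI (4 nM) added after 5 min compound pre-incubation at room temperature to dye-loaded HTR2A-CHO cells. Fluorescence followed for 3 min, sampled every second.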

[10] = molecular target: 5-hydroxytryptamine receptor 2A (Homo sapiens) (UniProt P28223); assay: 5-hydroxytryptamine receptor 2A (HTR2A) small molecule agonists, cell-based qHTS assay (AID 1963587); also: nearly all actives have a fitted effect of over 30% in size
Procedure, shortened: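 Kinetic calcium-flux fluorescence (2 min, 1 sec intervals) after compound addition in agonist mode. HTR2A-CHO cells were cultured 18 h, then dye-loaded 1 h at 37 C.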

[11] = molecular target: Muscarinic acetylcholine receptor M1 (Homo sapiens) (UniProt P11229); assay: Cholinergic receptor muscarinic 1 (CHRM1) small molecule antagonists, cell-based qHTS assay (AID 1963588); also: nearly all actives have a fitted effect of over 40% in size
Procedure, shortened: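 CHRM1-CHO calcium-flux assay, antagonist mode. Cells were seeded 18 h, dye-loaded 1 h at 37 C and given compound for 5 min at RT, then acetylcholine was added at 50nM. FDSS fluorescence was read 3 min; 15 concentrations, three runs.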

[12] = molecular target: Muscarinic acetylcholine receptor M1 (Homo sapiens) (UniProt P11229); assay: Cholinergic receptor muscarinic 1 (CHRM1) small molecule agonists, cell-based qHTS assay (AID 1963589); also: nearly all actives have a fitted effect of over 35% in size
Procedure, shortened: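 Agonist-mode qHTS in CHO cells stably carrying human muscarinic M1. Intracellular calcium is tracked by fluorescence every second after compound transfer; each compound runs at 15 concentrations in three independent runs.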

[13] = cAMP Responsive Elements (CRE) small molecule agonists, cell-based qHTS assay (AID 1963590)
Procedure, shortened: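 Agonist mode qHTS in CRE-bla HEK 293T cells: compounds dosed from DMSO for 3 h at 37 C/5% CO2, followed by LiveBLAzer B/G FRET substrate for 2 h at room temperature.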

[14] = cAMP Responsive Elements (CRE) small molecule antagonists, cell-based qHTS assay (AID 1963591; active = well fitted inhibition curve with a large enough effect in the signal ratio in the repeat runs, not every such curve was filed as active; the % refers to the signal ratio)
Procedure, shortened: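 Antagonist mode: test compounds are co-incubated with the adenylyl cyclase activator NKH477 (0.25 uM final) on CRE-bla HEK293T cells for 3 h at 37 °C, followed by LiveBLAzer substrate loading.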

[15] = molecular target: Beta-2 adrenergic receptor (Homo sapiens) (UniProt P07550); assay: Adrenergic beta2 receptor (ADRB2) small molecule antagonists, cell-based qHTS assay (AID 1963592); also: series mostly up to about 92 µM; nearly all actives have a fitted effect of over 50% in size
Procedure, shortened: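 Cells (CHO, stable ADRB2 overexpression) incubated 18-20hr at 37C; compounds added from DMSO; agonist mix (1nM isoproterenol, 100uM IBMX, 25uM Ro-20-1724) added; 0.5hr RT; d2-cAMP and anti-cAMP-cryptate added; 1hr RT; 665/615 nm read.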

[16] = molecular target: Beta-2 adrenergic receptor (Homo sapiens) (UniProt P07550); assay: Adrenergic beta2 receptor (ADRB2) small molecule agonists, cell-based qHTS assay (AID 1963593);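 also: CHO cells stably overexpressing human ADRB2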
Procedure, shortened: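 CHO cells stably over-expressing ADRB2 were plated overnight at 37C, then dosed with compounds plus a stimulation mix containing 100uM IBMX and 25uM Ro-20-1724 for 0.5hr at room temperature. cAMP was measured by HTRF competition, 1hr.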

[17] = molecular target: D(2) dopamine receptor (Homo sapiens) (UniProt P14416); assay: Dopamine D2 receptor (DRD2) small molecule agonists, cell-based qHTS assay (AID 1963594); also: nearly all actives have a fitted effect of over 35% in size
Procedure, shortened: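 cAMP accumulation in DRD2-HEK293 cells measured by HTRF after 1 h detection; compounds added 10 min before NKH477 (200nM […]) forskolin-analogue stimulation, 30 min at room temperature, with Ro20-1724 present at 0.1 mM final.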

[18] = molecular target: D(2) dopamine receptor (Homo sapiens) (UniProt P14416); assay: Dopamine D2 receptor (DRD2) small molecule antagonists, cell-based qHTS assay (AID 1963595; active = well fitted inhibition curve with a large enough effect in the signal ratio in the repeat runs, with a control signal flat; the % refers to the signal ratio)
Procedure, shortened: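 Antagonist mode in DRD2-HEK293 cells: after compound addition with 0.1 mM Ro20-1724, cells received quinpirole (12 nM) and NKH477 (200 nM) for 30 min at room temperature; HTRF cAMP read after 1 h detection.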

[19] = p53 small molecule agonists, cell-based qHTS assay (AID 1963582; active = well fitted activation curve with a large enough effect in the signal ratio in the repeat runs, not every such curve was filed as active; the % refers to the signal ratio)
Procedure, shortened: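 Quantitative HTS in p53RE-bla cells: after a 5 h settling period, compounds delivered in DMSO were left on cells for 16 h at 37 C, and reporter induction was measured as fluorescence following 2 h substrate loading.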

Measured: Potency

Beta-2 adrenergic receptor (Homo sapiens), sequence (P07550 whole entry, looked up): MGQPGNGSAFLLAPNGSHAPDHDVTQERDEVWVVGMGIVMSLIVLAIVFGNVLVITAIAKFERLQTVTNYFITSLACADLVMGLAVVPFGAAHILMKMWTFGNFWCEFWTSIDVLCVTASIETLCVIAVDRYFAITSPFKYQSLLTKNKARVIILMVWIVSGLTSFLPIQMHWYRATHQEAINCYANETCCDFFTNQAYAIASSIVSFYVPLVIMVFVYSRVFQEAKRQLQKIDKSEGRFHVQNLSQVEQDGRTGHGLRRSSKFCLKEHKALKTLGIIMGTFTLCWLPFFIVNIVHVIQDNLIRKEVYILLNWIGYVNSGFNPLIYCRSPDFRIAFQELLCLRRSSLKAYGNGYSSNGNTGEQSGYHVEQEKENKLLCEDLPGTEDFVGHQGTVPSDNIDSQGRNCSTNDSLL
5-hydroxytryptamine receptor 2A (Homo sapiens), sequence (P28223 whole entry, looked up): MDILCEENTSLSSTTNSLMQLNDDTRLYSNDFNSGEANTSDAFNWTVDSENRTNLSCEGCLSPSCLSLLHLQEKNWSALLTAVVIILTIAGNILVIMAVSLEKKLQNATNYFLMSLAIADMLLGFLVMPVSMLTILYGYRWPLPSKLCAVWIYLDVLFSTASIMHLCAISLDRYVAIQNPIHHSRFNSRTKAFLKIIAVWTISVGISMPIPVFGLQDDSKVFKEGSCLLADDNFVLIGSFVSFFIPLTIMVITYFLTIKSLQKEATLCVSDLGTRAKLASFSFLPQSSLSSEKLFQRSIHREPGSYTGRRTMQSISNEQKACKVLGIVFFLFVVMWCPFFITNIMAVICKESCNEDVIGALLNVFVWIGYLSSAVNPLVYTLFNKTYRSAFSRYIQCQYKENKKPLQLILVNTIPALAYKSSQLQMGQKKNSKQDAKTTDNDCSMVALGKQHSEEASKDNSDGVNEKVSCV
D(2) dopamine receptor (Homo sapiens), sequence (P14416 whole entry, looked up): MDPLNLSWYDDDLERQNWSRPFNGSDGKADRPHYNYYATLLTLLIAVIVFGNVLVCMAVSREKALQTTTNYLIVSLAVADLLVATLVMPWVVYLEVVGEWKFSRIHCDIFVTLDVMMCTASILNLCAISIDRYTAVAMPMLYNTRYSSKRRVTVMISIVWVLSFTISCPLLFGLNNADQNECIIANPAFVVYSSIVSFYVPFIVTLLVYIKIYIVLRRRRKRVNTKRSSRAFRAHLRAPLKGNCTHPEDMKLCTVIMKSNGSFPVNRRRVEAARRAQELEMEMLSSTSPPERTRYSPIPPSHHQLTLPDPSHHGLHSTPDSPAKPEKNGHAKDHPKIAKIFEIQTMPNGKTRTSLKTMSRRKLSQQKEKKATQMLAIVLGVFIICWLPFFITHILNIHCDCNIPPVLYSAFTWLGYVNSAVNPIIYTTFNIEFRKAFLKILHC
KiSS-1 receptor (Homo sapiens), sequence (Q969F8 whole entry, looked up): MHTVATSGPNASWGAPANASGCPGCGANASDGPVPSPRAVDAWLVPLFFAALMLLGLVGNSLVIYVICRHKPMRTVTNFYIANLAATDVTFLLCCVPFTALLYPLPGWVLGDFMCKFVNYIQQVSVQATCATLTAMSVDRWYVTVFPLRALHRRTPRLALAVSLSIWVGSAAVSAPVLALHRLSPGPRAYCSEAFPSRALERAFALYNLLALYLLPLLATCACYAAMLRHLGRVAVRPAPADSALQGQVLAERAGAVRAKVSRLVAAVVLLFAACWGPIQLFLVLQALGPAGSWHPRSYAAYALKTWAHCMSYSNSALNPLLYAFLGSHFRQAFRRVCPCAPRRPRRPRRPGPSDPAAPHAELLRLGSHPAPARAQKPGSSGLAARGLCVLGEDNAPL
Muscarinic acetylcholine receptor M1 (Homo sapiens), sequence (P11229 whole entry, looked up): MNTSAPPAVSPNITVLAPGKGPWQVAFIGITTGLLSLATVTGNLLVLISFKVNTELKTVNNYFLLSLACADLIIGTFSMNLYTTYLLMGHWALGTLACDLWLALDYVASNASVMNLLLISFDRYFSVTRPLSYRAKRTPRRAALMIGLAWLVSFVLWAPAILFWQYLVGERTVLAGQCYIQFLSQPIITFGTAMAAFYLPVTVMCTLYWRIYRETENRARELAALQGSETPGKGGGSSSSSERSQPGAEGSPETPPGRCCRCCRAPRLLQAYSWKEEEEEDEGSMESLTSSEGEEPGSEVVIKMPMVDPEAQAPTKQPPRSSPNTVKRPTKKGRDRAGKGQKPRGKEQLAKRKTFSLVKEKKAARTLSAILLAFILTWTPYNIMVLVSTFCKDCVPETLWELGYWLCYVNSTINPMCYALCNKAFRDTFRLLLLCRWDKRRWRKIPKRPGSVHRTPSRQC
Gonadotropin-releasing hormone receptor (Homo sapiens), sequence (P30968 whole entry, looked up): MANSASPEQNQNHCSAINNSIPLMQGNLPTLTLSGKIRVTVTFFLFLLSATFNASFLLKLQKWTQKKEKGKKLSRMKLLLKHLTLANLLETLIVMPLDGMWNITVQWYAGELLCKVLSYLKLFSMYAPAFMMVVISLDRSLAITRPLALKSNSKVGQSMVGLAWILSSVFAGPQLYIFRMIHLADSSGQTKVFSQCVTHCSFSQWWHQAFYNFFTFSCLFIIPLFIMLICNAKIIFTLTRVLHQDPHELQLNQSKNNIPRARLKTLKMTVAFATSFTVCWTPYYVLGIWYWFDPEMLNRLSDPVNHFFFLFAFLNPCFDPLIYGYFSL

CNC(=O)N(C)c1nc2ccccc2s1
inactive: [1] | [2] | [3] | [4] | [5] | [6] | [7] | [8] | [9] | [10] | [11] | [12] | [13] | [14] | [15] | [16] | [17] | [18]

COP(=S)(NC(C)C)Oc1ccc(C)cc1[N+](=O)[O-] (centres undefined)
inactive: [1] | [2] | [3] | [4] | [5] | [6] | [7] | [8] | [9] | [10] | [11] | [12] | [14]

[O-][Cl+3]([O-])([O-])O
inactive: [1] | [2] | [3] | [4] | [5] | [6] | [7] | [8] | [9] | [10] | [11] | [12] | [13] | [15] | [16] | [17] | [18]

CC1(C)COP(Oc2ccccc2)OC1
inactive: [1] | [2] | [3] | [4] | [5] | [6] | [7] | [8] | [9] | [10] | [11] | [12] | [13] | [15] | [17] | [18]

ClC(Br)Br
inactive: [1] | [2] | [3] | [4] | [5] | [6] | [7] | [8] | [19] | [10] | [12] | [13] | [14] | [15] | [16] | [17]

CNC(=O)Oc1cc(C)c(SC)c(C)c1
inactive: [1] | [2] | [3] | [4] | [5] | [6] | [7] | [8] | [19] | [10] | [11] | [12] | [14] | [15] | [17] | [18]

CCNP(=S)(OC)O/C(C)=C/C(=O)OC(C)C (centres undefined)
inactive: [1] | [2] | [3] | [4] | [5] | [6] | [7] | [8] | [9] | [10] | [11] | [12] | [13] | [14] | [15] | [16] | [17] | [18]

CSC(C)(C)/C=N/O
inactive: [1] | [2] | [3] | [4] | [5] | [6] | [7] | [8] | [9] | [10] | [11] | [12] | [13] | [14] | [15]
